# Only some compounds are listed: those with a hit (about 5.1% of all), similar ones and a draw of the others.
# S1P3 antagonist: S1P3 (human) receptor antagonism. CHO S1P3 NFAT-BLA reporter, FRET fluorescence, antagonist mode. inhibition, % at 4.98 µM. Q99500. 0.27% of 170,000 active;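 active = inhibition above the plate cutoff, the mean inhibition of test wells on that plate plus 3 SD, cut at about 28% in these data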;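 also: cells challenged with S1P at its EC80 of 0.8 µM; blue over green emission ratio from cleaved BLA substrate after 4 h stimulation; 0% = S1P-stimulated wells and 100% = unstimulated DMSO-only wells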
# RAM inhibit: blocks the yeast RAM network; S. cerevisiae dse1pr::URA3 reporter, 5-FOA growth OD615, 2 d; analog-sensitive cbk1-as2 kinase mutant strain; inhibition, % at 50 µM; 1.8% of 190,000 active;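 active = inhibition above a set limit, 3 SD over mean compound inhibition, cut at about 8.4% in these data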;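 also: 0% = DMSO-only wells with no growth and 100% = 10 µM 1-NA-PP1 full growth; inhibition rescues growth on 5-FOA so higher OD means more RAM inhibition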
# S1P4 antagonist: antagonists of human S1P4 receptor | S1P4-expressing cells, antagonist mode, reporter read-out | inhibition, % at 4.98 µM | 0.26% of 220,000 active | AID 1510; in the data active = inhibition above about 29%;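 also: 0% = wells stimulated with agonist and 100% = vehicle wells without agonist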
# Target sequence (O95977 whole entry, looked up): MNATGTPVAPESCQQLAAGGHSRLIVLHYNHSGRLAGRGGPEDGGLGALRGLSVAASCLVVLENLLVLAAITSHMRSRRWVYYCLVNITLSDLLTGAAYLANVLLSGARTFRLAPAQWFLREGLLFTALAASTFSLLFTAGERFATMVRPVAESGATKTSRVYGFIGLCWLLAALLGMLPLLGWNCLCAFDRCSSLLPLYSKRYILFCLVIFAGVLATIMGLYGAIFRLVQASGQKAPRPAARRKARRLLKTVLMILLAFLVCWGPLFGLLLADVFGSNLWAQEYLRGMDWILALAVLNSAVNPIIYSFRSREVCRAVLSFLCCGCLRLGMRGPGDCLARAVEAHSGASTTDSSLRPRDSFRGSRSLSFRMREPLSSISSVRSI
# ROMK primary: modulates human ROMK potassium channel activity. 2% of 130,000 active. P48048. B-score at 10 µM. AID 1918. Tet-inducible ROMK, thallium flux fluorescence; actives lie on both sides;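 active = signal ratio slope over the read window, or its plate-corrected B-score, at least 3 SD from the plate mean, either direction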;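 also: B-score of the F/F0 ratio slope over 7 to 12 s after thallium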
# S1P4 agonist: activates the human S1P4 receptor. O95977. AID 1509. S1P4-expressing cell line, agonist reporter assay. 0.35% of 220,000 active. activation, % at 4.98 µM; in the data active = activation above about 11%;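 also: 0% = DMSO vehicle and 100% = reference agonist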
# KCC2 mod: KCC2 (human) Cl- transport modulation; Q9H2X9; KCC2 cells, thallium flux FluoZin-2 fluorescence; B-score of Tl+ flux slope (higher = more flux/activation; lower = inhibition) at 10 µM; 2.2% of 190,000 active; AID 1456;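 active = thallium flux slope and its plate-corrected score both differing from the plate sample mean at a set confidence after two filtering rounds, in either direction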;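 also: slope of fluorescence scaled to starting intensity during 10 to 20 s after thallium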
# The depositor's hits bear a star; i = inactive; x = not tested or not shown.
SMILES,S1P3 antagonist,RAM inhibit,S1P4 antagonist,ROMK primary,S1P4 agonist,KCC2 mod
CC(C)(C)C(=O)N1CCN(c2ccc(Cl)cc2[N+](=O)[O-])CC1,4.5,-0.9,-8.4,-1.06,-0.9,1.07
Cc1ccc(C(=O)Nc2ccc(Cc3ccncc3)cc2)cc1[N+](=O)[O-],x,-0.5,-14.3,-1.25,0.4,-1.66
O=C(NC(=S)Nc1cccc(Cl)c1N1CCCCC1)c1cccs1,x,9.4*,4.6,0.605,-1.7,1.91
CC(C)(O)C(=O)NNC(=S)Nc1cccc(C(F)(F)F)c1,-16.0,0.8,1.3,1,-1.9,-0.0122
O=[N+]([O-])c1cccc(-c2nnc3ccccn23)c1,-13.1,x,-2.4,x,1.7,0.768
CCCCC1=NN(C(=O)c2ccco2)C(O)(C(F)(F)F)C1 (centres undefined),-3.7,-0.5,-2.6,0.331,-0.8,-0.105
CCCCOc1ccc(C(=O)C(CN2CCOCC2)c2ccccc2)cc1 (centres undefined),x,0.4,1.6,x,-3.3,0.0226
CC1CCC(n2c(=S)[nH]c3ccccc3c2=O)CC1 (centres undefined),13.7,1.4,10.9,x,-1.8,29.5*
Cc1ccc(/C=C2\CCC3=C2OC(N)=C(C#N)C3c2ccc(C)cc2)cc1 (centres undefined),x,2.0,1.5,-4.94*,3.4,0.0977
Nc1cnccc1C(=O)O,-10.5,0.2,5.4,-0.689,0.3,-0.901
O=C(/C=C/c1ccc(Cl)cc1)NCc1ccco1,-2.5,-0.4,-17.0,-1.55,-0.9,-0.783
CCN(CC)CC(=O)Nc1scc2c1c(=O)oc1ccccc12,-16.3,x,7.0,x,0.2,-0.852
O=c1c2ccccc2c(-c2cccc(C(F)(F)F)c2)nn1-c1ccccc1,4.0,x,12.2,x,2.0,x
COc1cccc(NC(=O)C2(S(=O)(=O)c3ccc(Cl)cc3)CC2)c1,8.6,x,1.5,-0.178,2.2,0.819
CCOC(=O)c1sc2nc(CC(=O)OC)nc(NCC(=O)OC)c2c1C,-17.7,1.3,-3.9,0.535,0.6,0.873
CCCCCCC(C)OC(=O)c1ccccc1C(=O)O (centres undefined),5.2,x,-4.4,x,-0.8,-0.689
COc1ccc(/C=N/Nc2nnc(Cc3ccc(OC)c(OC)c3)c(=O)[nH]2)cc1OC,-15.8,9.7*,-14.3,0.569,-1.0,0.564
COc1ccc(C(=O)CSc2nnc(-c3cc(C)cc(C)c3)o2)cc1,3.8,10.0*,7.5,x,-0.1,0.159
CN(C)c1nc(N(C)C)nc(N(C#N)CCOc2ccccc2)n1,x,9.8*,-1.2,-2,2.2,x
C=CCn1c(SCC(=O)Nc2cc(OC)c(NC(=O)c3ccco3)cc2OC)nnc1-c1ccncc1,x,8.6*,17.4,x,-0.8,-0.282
CCOC(=O)c1cccc(COC(=O)c2cccc(-c3nnc(-c4ccccc4)o3)c2)c1,-7.9,8.9*,-10.4,-0.176,2.3,0.204
Cc1ccc(C)c(Nc2nc3c(S(=O)(=O)c4ccccc4)nnn3c3ccccc23)c1,-9.6,8.4*,-19.7,-0.0872,-0.5,0.282
O=C(Nc1ccccc1NC(=O)c1ccco1)c1ccco1,68.9*,2.7,-0.4,x,0.9,1.12
COC(=O)c1c(NC(=O)c2ccccc2)sc(C(=O)c2ccccc2)c1C,x,3.9,-5.7,x,-0.1,8.42*
CCOc1ccc2[nH]c(=O)c(CN(Cc3cccs3)C(CC)c3nnnn3C(C)(C)CC)cc2c1 (centres undefined),16.5,3.3,-12.4,-2.09,0.2,-0.316
SMILES,S1P3 antagonist,RAM inhibit,S1P4 antagonist,ROMK primary,S1P4 agonist,KCC2 mod
COC(=O)C1=C(C)N(c2cccc(OC)c2)C(=O)/C1=C\c1ccco1,-15.8,9.0*,-31.3,-0.85,1.4,-0.899
O=C(Cn1nc2n(c1=O)-c1ccccc1SC2)N/N=C/c1ccncc1,-0.6,x,5.8,-0.461,0.3,-1.08
CC(C)N=c1scc(-c2cccs2)n1/N=C/c1ccc(O)c(O)c1O,-1.7,1.7,-13.9,0.913,17.5*,-0.107
COc1cc(OC)cc(C(=O)N[C@H](C(=O)OCC(=O)NC(=O)c2cccn2C)C(C)C)c1,4.3,-1.0,-13.5,-0.359,-0.3,-0.287
O=C(NCc1cccs1)c1nc2c(nnn2Cc2ccccc2Cl)c(=O)[nH]1,-6.6,1.8,7.0,x,-0.7,-2.72*
CC(=O)c1sc(NC(=O)C=C(C)C)nc1C,-6.7,0.1,-4.3,x,0.2,-0.00105
CNc1nc(Cl)nc(NC(C)(C)C)n1,x,1.1,-25.8,x,1.8,x
COc1ccc(CCN(C(=O)c2ccccc2)C2=CC3CCC(C2)N3C)cc1OC (centres undefined),85.4*,0.0,-11.2,x,-0.7,x
CCOC(=O)CSc1nnc2n1C(C)(C)Cc1ccccc1-2,-17.2,-0.2,-13.5,0.496,-1.4,0.0554
O=C(Nc1nc2ccccc2s1)c1cnccn1,x,2.9,-3.5,0.294,-3.4,1.23
CCOc1ccc(NC(=O)Cn2nnc(C(=O)NCc3ccccc3OC)c2N)cc1,-22.5,9.9*,-29.6,x,2.7,1.61
CC(=O)N1C=Cc2c(c(C)c3c([nH]c4ccccc43)c2C)C1,-10.9,x,-49.1,-3.07,2.3,1.85
CCCn1nnnc1NC(=O)c1ccc2ccccc2c1,-19.6,-0.8,2.8,x,0.0,15.9*
CO/N=C/c1ccc(Oc2ccc([N+](=O)[O-])cc2[N+](=O)[O-])c(OC)c1,-10.6,5.3,8.6,0.102,3.9,-0.0522
CCC/C=C(\CCC)C(NS(=O)(=O)c1ccc(C(F)(F)F)cc1)c1ccccc1 (centres undefined),0.6,11.3*,13.7,-0.0379,0.2,-0.72
COc1cccc(-n2c(=O)[nH]cc(C(=O)Nc3ccc4c(c3)OCCO4)c2=O)c1,-12.2,8.8*,-10.7,x,-0.1,-0.717
CC(C)c1ccc(S(=O)(=O)/N=C2/C=C(Sc3ncn[nH]3)C(=O)c3ccccc32)cc1,-29.2,2.6,24.4,-2.61*,7.8,1.66
COc1ccccc1NC(=O)C1=C(C)NC2=C(C(=O)CC(c3ccc(OC)c(OC)c3)C2)C1c1coc2ccccc2c1=O (centres undefined),4.4,9.8*,15.4,-0.58,-4.2,-1.59
Cc1cccc(CSc2nnc3c(n2)[nH]c2ccccc23)c1,-2.8,x,-1.4,x,-1.2,-1.32
COCCN(C(=S)Nc1c(C)cccc1C)C(C)c1ccco1 (centres undefined),1.4,x,-0.1,x,0.1,-0.0928
CC(C)C(=O)N1CCN(c2nc(-c3ccc(Cl)cc3)cs2)CC1,-4.4,-0.8,-14.9,-0.46,1.3,-2.84
S=C1CCSc2ccc(Cl)cc2N1,x,1.1,-7.0,x,-2.9,9.8*
CC(=O)NNC(=O)CCn1nnc(-c2ccc(Cl)cc2)n1,-9.8,2.1,-6.9,0.131,-0.1,1.25
O=c1c2c(nc3c(-c4ccccc4)c[nH]n13)CCCC2,x,0.2,10.0,x,4.1,2.76*
COc1ccccc1N1CCN(C(=O)c2cc(-c3ccc(C)cc3)on2)CC1,0.7,3.4,0.2,-1.36,-2.8,-0.397
